# Only some compounds are listed: those with a hit (about 21% of all), similar ones and a draw of the others.
# Pf growth 48h = P. falciparum growth inhibition at 48 hours (one generation); P. falciparum luciferase growth in erythrocytes, 48 h; Potency, µM (series often up to 28.7 µM), without a hit: at the highest dose activity change, negative = inhibition, hits mostly inhibitors; hit rate 5.9% among 310,000; active = well fitted inhibition curve with a large enough effect; inconclusive = small, poorly fitted or top-dose-only effect, or another doubt; inactive = no such curve, though single readings can be large or run the other way; note: potency is the fitted concentration of half-maximal effect; % is set by controls: 0 for no effect and ±100 for the full control effect
#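 Luciferase-expressing P. falciparum in infected erythrocytes (2% hematocrit, 0.1% parasitemia final) in RPMI 1640/0.5% Albumax were exposed to compound for 48 hours at 37 C, 5% CO2; growth read as luminescence.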
# Pf growth 96h = P. falciparum growth inhibition at 96 hour, primary screen for plastid delayed-death inhibitors | P. falciparum luciferase reporter growth, 96 h | Potency, µM (titrated, usually from 28.7 µM), for the others: at the top dose activity change, negative = inhibition, hits mostly inhibitors | hit rate 6.9% among 320,000 | AID 504834; active = well fitted inhibition curve with a large enough effect; inconclusive = small, poorly fitted or top-dose-only effect, or another doubt; inactive = no such curve, though single readings can be large or run the other way; note: potency is the fitted concentration of half-maximal effect; % is set by controls: 0 for no effect and ±100 for the full control effect
#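 Two parasite generations (96 h, 37 C, 5% CO2) of compound exposure in infected erythrocytes (0.05% parasitemia, 2% hematocrit). Luciferase-reporter P. falciparum; decreased luminescence indicates inhibited growth, aimed at apicoplast-acting delayed death.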
# CHX counter-1 = affects cycloheximide protein synthesis inhibition readout, counter-screen; cell reporter, cycloheximide protein synthesis inhibition counterscreen; max response, %; hit rate 12% among 300,000; AID 2314; in the data active = max response mostly above about 13%, no sharp cut-off; inactive = mostly below about 14%; note: read at 38.3 µM for the half of the compounds with a filed dose; 0% is about no effect
# SARS PLP yeast = SARS-CoV PLP inhibition in yeast; S. cerevisiae expressing SARS-CoV PLpro, growth rescue; Potency, µM (top dose mostly 32.9 µM), without a hit: top-dose activity, positive = growth rescue, hits mostly activators; hit rate 0.19% among 330,000; note: potency is the fitted concentration of half-maximal effect; 0% is about no effect; nearly all actives have a fitted effect of over 55% in size
# Shiga inhibitor = Shiga toxin inhibition. Vero cells, Shiga toxin protein synthesis inhibition reporter. hit rate 9.2% among 290,000. inhibition, % at 38.7 µM; in the data active = inhibition mostly above about 28%, no sharp cut-off; inactive = mostly below about 43%; note: 0% is about no effect
# NS1 function inh = inhibitors of influenza NS1 protein function | AID 2326 | Potency, µM (doses to about 46.1 µM), for inactives: at the top dose activity, positive = more growth | hit rate 0.4% among 270,000; note: potency is the fitted concentration of half-maximal effect; actives are rising curves; nearly all actives have a fitted effect of over 50% in size
#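 Recovery from NS1-induced slow growth read by OD600 in budding yeast switched to galactose assay medium (pH 6.0, -URA) at 1:100 dilution. Compound 23 nl per well; the matching strain lacking NS1 serves as control.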
# CHX counter-2 = protein synthesis counter-screen activity for Shiga toxin hits; shares compounds with Shiga inhibitor; Potency, µM (doses to about 38.3 µM), without a hit: top-dose activity (activation), most hits filed as activators; Cycloheximide counterscreen, protein synthesis reporter, Shiga toxin assay; hit rate 3% among 510; note: potency is the fitted concentration of half-maximal effect; 0% is about no effect
# The depositor's hits bear a star; ? = inconclusive; / = no result given; [ ] = dose if it differs, or a comment. Unless noted, calls come from the whole dose curve.
SMILES,Pf growth 48h,Pf growth 96h,CHX counter-1,SARS PLP yeast,Shiga inhibitor,NS1 function inh,CHX counter-2
O=C(NCCN1CCOCC1)c1ccccc1N1C(=O)[C@@H]2Cc3c([nH]c4ccccc34)C(c3ccccc3)N2C1=O (stereo partly drawn),?,?,-1,6%,-2,-19%,/
Cc1ccc(N2C(=O)C3CCC(C)(C2=O)C3(C)C)cc1C (stereo not drawn),16%,13%,3,1%,20,2%,/
Cc1ccc(CSc2nnc(CCCCCNC(=O)OC(C)(C)C)o2)cc1,?,-20%,-3,0%,25*,-33%,-1%
CCNc1nnc(-c2ccccc2OC)s1,23%,?,-1,-5%,73*,-32%,4%
Cc1cc(NC(=O)CSc2nc3ccsc3c(=O)n2Cc2ccccn2)n[nH]1,7%,?,12,-3%,65*,15%,1%
FC(F)Oc1ccc(NC(=S)NCC2COc3ccccc3O2)cc1 (stereo not drawn),16%,34%,-2,24%,-6,1%,/
CCn1c(O)c(C2=NCCCC2)c2ccccc21,0%,0%,-1,-9%,125*,-145%,2%
O=C(O)Cc1ccc2oc(-c3ccccn3)nc2c1,-1%,23%,13,0%,38*,11%,?
COc1ccc(OC)c(S(=O)(=O)Nc2c(NC3CCCCC3)c3ccccc3oc2=O)c1,?,-22%,-11,6%,-5,8%,/
CC(=O)Nc1cccc(Oc2ccc([N+](=O)[O-])cc2Cl)c1,6%,9%,15,-3%,20,/,/
CCc1ccccc1NC(=O)Cn1nnc(-c2cccs2)n1,?,?,-4,2%,49*,6%,0%
Cc1ccc(C)n1-c1ccc(NC(=O)c2ccccc2)cc1,?,12µM*,7,8%,32*,7%,?
Cc1nn(Cc2ccccc2)c(C)c1/C=N/NC(=O)c1ccncc1,14%,37%,-2,1%,-3,-2%,/
C/C(=N\NC(=O)C1CC1)c1ccc(N2CCOCC2)cc1,30%,15%,11,-1%,3,/,/
COc1ccc(-c2nn(-c3ccccc3)cc2/C=C2/SC(=S)N(CCC(=O)O)C2=O)cc1,?,?,9,-1%,29,3%,/
Cc1ccc(NC2=NCC(=O)N2C2CCCC2)cc1,15%,5.9µM*,7,1%,58*,3%,-2%
COCCNC(=O)CN1C(=O)NC2(CCCc3ccccc32)C1=O (stereo not drawn),5%,18%,6,-1%,13,4%,/
COc1ccc(Cl)cc1NC(=O)CSc1nc(=O)[nH]c2c1CCC2,/,/,-9,/,-4,/,/
CC(C)(C)N1CC23C=CC(C[C@@H]2C1=O)O3 (stereo partly drawn),22%,-6%,/,-4%,/,/,/
CN(C)S(=O)(=O)N1CCN(C(=O)c2cccs2)CC1,-1%,/,1,4%,14,8%,/
Cc1c(NC(=O)c2ccc3c(c2)OCO3)cccc1-c1nc2ccccc2o1,8%,-29%,8,-3%,39*,-14%,4%
CN1CCc2c(sc3c2C(=O)NC(c2ccc4c(c2)OCO4)N3)C1 (stereo not drawn),5%,-3%,15,-3%,29*,-2%,4%
COc1cc(/C=C2/C(=O)c3cccc([N+](=O)[O-])c3C2=O)c(Br)cc1O,3%,-61%,4,-54%,61*,1%,?
COc1cc(OC)cc(-n2nc(C(=O)N3CC(C)CC(C)C3)c3ccccc3c2=O)c1 (stereo not drawn),?,25%,-3,14%,23*,1%,-2%
CC1CCCC(C)N1C(=O)c1cc(-c2ccc(Cl)c(Cl)c2)on1 (stereo not drawn),127%,10%,-1,4%,2,-78%,/
SMILES,Pf growth 48h,Pf growth 96h,CHX counter-1,SARS PLP yeast,Shiga inhibitor,NS1 function inh,CHX counter-2
CC(=O)OCON[N+]([O-])=NC1CCCCC1,/,/,-3,/,12,/,/
CC(C)c1ccc(CN2CCSCC2)cc1,21%,0%,1,0%,6,-9%,/
CCc1ccc(C(=O)c2oc3nc(C)cc(C)c3c2N)cc1,?,-22%,16,-1%,51*,-5%,?
O=C(COC(=O)CN1CCSC1=O)Nc1ccc(F)cc1Cl,/,/,/,4%,/,/,/
O=C(O)CSc1nnc(-c2ccc(Cl)cc2Cl)n1-c1ccc(Cl)cc1,27%,0%,1,-3%,/,?,/
O=C(Nc1ccc(C(=O)NCCCN2CCCCC2)cc1)C1=CSCCO1,22%,?,9,0%,12,-5%,/
FC(F)(F)c1ccc2c(c1)N1CCCC1CN2 (stereo not drawn),?,?,-2,-1%,5,-2%,/
O=C(Cc1cccs1)Nc1nc(-c2ccc(F)c(F)c2)cs1,?,?,11,-5%,44*,-1%,4%
CC(=O)c1sc(NC(=O)CSC(C)C(=O)Nc2cc(C)on2)nc1-c1ccccc1 (stereo not drawn),-17%,?,/,1%,/,/,/
Cc1ccc2c(c1)C1(C)C(C(C)(C)N2C=O)C1(Cl)Cl (stereo not drawn),?,-12%,-3,-2%,5,-13%,/
CN1/C(=C\C=C2/SC(=S)NC2=O)C(C)(C)c2ccccc21,?,?,-3,0%,-1,1%,/
COc1ccccc1NC(=S)Nc1ccccn1,4%,-22%,-1,?,13,-1%,/
CCNc1nc(NCC)n2c(SCC(=O)Nc3ccc(NC(C)=O)cc3)nnc2n1,?,?,/,9%,/,/,/
Cc1cc(C)cc(NC(=O)C(OC(=O)c2ccc([N+](=O)[O-])o2)c2ccccc2)c1 (stereo not drawn),5%,-27%,-2,-14%,30*,20%,1%
Cc1cccc(OCCCC(=O)Nc2nccs2)c1C,49%,?,7,0%,29*,-37%,-2%
Cc1cccc(OCC(=O)OCC(=O)N2CCCc3ccccc32)c1C,?,-2%,/,-3%,/,/,/
COc1ccc(C2C(C#N)=C(C)NC3=C2C(=O)CC(C)(C)C3)c(OC)c1 (stereo not drawn),-28%,-17%,-3,1%,43*,7%,-2%
Cc1ccc(C(=O)c2oc3nc(C)cc(C)c3c2N)cc1,-7%,-18%,13,-1%,6,-14%,/
Cc1cc(C(=O)CS(=O)(=O)c2ccc(F)cc2)cc(C)c1O,66%,59%,10,1%,34*,0%,?
COc1ccc(C=O)cc1OC1C=CCCC1 (stereo not drawn),16%,?,8,2%,-15,5%,/
COc1ccc(CC(=O)Nc2nc3ccccc3[nH]2)cc1,?,-3%,6,-1%,-7,10%,/
Cc1ccc2c(CN3CCCCC3C)cc(=O)oc2c1C (stereo not drawn),?,?,5,1%,40*,-4%,-1%

# Assay outcomes deposited in PubChem by National Center for Advancing Translational Sciences (NCATS).
